From PubChem BioAssay come the findings set out here.

The source made the active and inactive calls. Unless noted, how the calls were made is not given here.

Assay [1] in a line: resazurin metabolic signal in HepG2 cells – cell-based, resazurin fluorescence, 24 h, PK04 Diversity Set, profiling panel (AID 1172). Further: test concentration not given here. The conditions noted are these: HepG2 viability, higher = more signal. In general terms: The colour change of resazurin is a common sign of viable cells or microbes.
Assay [2] is described as follows: budding yeast growth changes without added modifier – OD600, strain BY4716, 24 h, basal condition, primary screen (AID 1173). To be noted: S. cerevisiae BY4716 growth, OD600, 24 h; higher = more signal, called active from +8 up or from −8 down.
Assay [3] can be described thus: viability profiling in MM1S myeloma cells – cell-based, resazurin fluorescence, basal, 24 h, PK04 Diversity Set, profiling panel (AID 1174).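 Further: MM1S multiple myeloma cell line; test concentration not given here.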 The conditions noted are these: higher = more signal, called active from +8 up or from −8 down.
Assay [4] concerns the target Dihydroorotate dehydrogenase (quinone), mitochondrial (Plasmodium falciparum (isolate 3D7)) (UniProt Q08210). As to the kind of experiment: inhibition of P. falciparum DHODH – biochemical, C-terminal His tag, absorbance 600 nm, primary screen (AID 1175).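 Further: recombinant parasite enzyme with a five histidine tag at its C terminus; test concentration not given here.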 To be noted: PfDHODH enzyme, DCIP absorbance 600 nm; higher = more signal, called active from +8 up or from −8 down.

A short description of assay [5]: inhibition of PAO1 biofilm formation – strain PAO1, LB-PBS medium, absorbance 600 nm, primary screen (AID 1176). Further: test concentration not given here. The conditions noted are these: P. aeruginosa PAO1 growth/biofilm, A600, 12 h; higher = more signal.
A short description of assay [6]: growth modulation of vineyard yeast isolate – strain RM11-1a, OD600, basal, 24 h, primary screen (AID 1177).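 Further: cultures grown under basal conditions with no added stressor; test concentration not given here.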 The conditions noted are these: S. cerevisiae RM11-1a growth, OD600, 24 h; higher = more signal, called active from +8 up or from −8 down.
The nature of assay [7]: growth of efflux-deficient E. coli DRC39 – strain DRC39, OD650, 24 h, E. coli filamentation inducers, primary screen (AID 1178).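 Further: growth measured as culture turbidity by optical density at 650 nm; test concentration not given here.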 To be noted: E. coli DRC39 acrAB, higher = more signal, called active from +8 up or from −8 down.
Assay [8] can be described thus: growth of efflux-deficient E. coli DRC39 – strain DRC39, OD650, 48 h, E. coli filamentation inducers, primary screen (AID 1179).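 Further: screen aims at cell division blockers that make cells filament.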 The conditions noted are these: E. coli DRC39 delta-acrAB growth, higher = more signal, called active from +8 up or from −8 down.
A short description of assay [9]: viability profiling in RPMI8226 myeloma cells – cell-based, resazurin fluorescence, basal, 24 h, PK04 Diversity Set, profiling panel (AID 1180).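 Further: RPMI8826 multiple myeloma cell line at 5000 cells per well; test concentration not given here.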 The conditions noted are these: higher = more signal.
Assay [10] concerns the target E3 ubiquitin-protein ligase XIAP (Homo sapiens) (UniProt P98170). As to the kind of experiment: small molecules binding XIAP protein – biophysical, small-molecule microarray, fluorescence 635 nm, primary screen (AID 1181).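 Further: score merges 667 nm emission and signal to noise over triplicate slides.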 The conditions noted are these: higher = more signal.

Sequence of Dihydroorotate dehydrogenase (quinone), mitochondrial (Plasmodium falciparum (isolate 3D7)) (Q08210 whole entry, looked up): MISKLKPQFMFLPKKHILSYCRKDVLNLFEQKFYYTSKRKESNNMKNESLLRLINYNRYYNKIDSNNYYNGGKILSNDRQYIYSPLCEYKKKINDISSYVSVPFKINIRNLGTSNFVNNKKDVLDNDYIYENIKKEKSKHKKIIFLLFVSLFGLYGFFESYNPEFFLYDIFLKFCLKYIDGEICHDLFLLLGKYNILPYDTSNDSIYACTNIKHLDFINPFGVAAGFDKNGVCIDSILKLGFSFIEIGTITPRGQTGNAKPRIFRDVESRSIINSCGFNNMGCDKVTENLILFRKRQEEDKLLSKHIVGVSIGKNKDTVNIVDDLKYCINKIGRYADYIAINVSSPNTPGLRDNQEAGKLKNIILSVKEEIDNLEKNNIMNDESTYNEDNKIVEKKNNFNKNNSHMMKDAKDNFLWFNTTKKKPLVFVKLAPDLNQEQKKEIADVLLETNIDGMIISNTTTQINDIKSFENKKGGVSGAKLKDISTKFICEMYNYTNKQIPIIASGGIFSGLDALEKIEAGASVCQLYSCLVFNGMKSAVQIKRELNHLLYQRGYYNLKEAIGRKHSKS
Sequence of E3 ubiquitin-protein ligase XIAP (Homo sapiens) (P98170 whole entry, looked up): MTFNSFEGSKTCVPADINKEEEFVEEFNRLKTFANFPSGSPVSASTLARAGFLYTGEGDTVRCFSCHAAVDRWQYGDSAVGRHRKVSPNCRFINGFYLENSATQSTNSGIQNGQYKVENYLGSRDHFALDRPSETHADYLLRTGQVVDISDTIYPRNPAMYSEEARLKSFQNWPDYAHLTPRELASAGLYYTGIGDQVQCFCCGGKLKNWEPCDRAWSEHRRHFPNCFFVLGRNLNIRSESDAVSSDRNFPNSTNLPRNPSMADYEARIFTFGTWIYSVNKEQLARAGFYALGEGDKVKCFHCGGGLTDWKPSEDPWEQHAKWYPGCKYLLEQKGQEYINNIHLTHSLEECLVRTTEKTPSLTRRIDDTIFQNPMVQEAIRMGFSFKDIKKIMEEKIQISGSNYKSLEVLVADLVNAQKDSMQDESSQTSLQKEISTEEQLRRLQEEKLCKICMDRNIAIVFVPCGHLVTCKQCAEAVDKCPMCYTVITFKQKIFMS

For `C=CCOC(=O)[C@H]1[C@@H]2C(=O)O[C@@H](c3ccccc3)[C@@H](c3ccccc3)N2[C@@H](c2ccc(OCCOC(=O)[C@H]3C[C@H]4C(=O)N[C@@H](Cc5ccccc5)C(=O)N4[C@H]3c3ccc(O)cc3)cc2)[C@]12C(=O)Nc1ccccc12`, the z-score was 0.696 in [1]; 1.32 (inactive) in assay [2]; 1.17 (inactive) in assay [3]; 2.64 (inactive) in assay [5]; 1.71 (inactive) in assay [6]; -0.38 (inactive) in assay [7]. Moreover, the z-score was 0.124 (inactive) in assay [8] and 1.74 in assay [9]. The composite z-score in assay [4] was -0.869 (inactive); in assay [10], 0.0015.

As for `CCCNC(=O)OC[C@H]1O[C@H](CCON=C[C@@H](OC)[C@H](C)C=CCC(=O)OC)C=C[C@@H]1Oc1ccc(OC)cc1`, the z-score in [1] is 0.173; in assay [2] it was 0.746 (inactive); in assay [3], 0.345 (inactive); in assay [5], -0.537 (inactive); in [6] it was 0.198 (inactive); in [7], 0.356 (inactive). The values for the z-score in assay [8] and in assay [9] were 0.138 (inactive) and 1.95, respectively. Also, the composite z-score in assay [4] was 0.329 (inactive); in assay [10], -0.0361.

With `CN1C(=O)C2C=CC(C(O)c3ccc(Br)cc3)N(N(c3ccccc3)c3ccccc3)C2C1=O` (stereo not given), the z-score is -0.456 in [1]; 0.431 (inactive) in assay [2]; -1.19 (inactive) in assay [3]; 1.01 (inactive) in [5]; 1.32 (inactive) in assay [6]; -0.499 (inactive) in assay [7]. The results for the z-score in assay [8] and in assay [9] were -0.283 (inactive) and -0.629, respectively. In addition, the composite z-score in assay [4] was 1.02 (inactive); in assay [10], -0.0255.

As for `CC(C)C[C@@H]1NC(=O)[C@H]2C[C@@H](C(=O)O)[C@@H](c3ccc(O)cc3)N2C1=O`, the z-score in assay [1] was 0.374; in assay [2], 0.0437 (inactive); in assay [3] it was 0.816 (inactive); in assay [5], -0.86 (inactive); in assay [6] it was 1.58 (inactive); in [7] it was -0.139 (inactive). The z-score in assay [8] was -0.456 (inactive); in assay [9], 0.453. The composite z-score in assay [4] is 0.425 (inactive); in [10] it was -0.125.

Take `COC(=O)c1c(CC[C@@H](CO)NC(=O)N[C@H](Cc2ccccc2)Cn2cc(-c3ccccc3N)nn2)oc(C(C)=O)c1C(=O)OC`: the z-score was -0.601 in assay [1]; -1.2 (inactive) in [2]; 0.505 (inactive) in assay [3]; -0.109 (inactive) in assay [5]; -0.053 (inactive) in assay [6]; 1.18 (inactive) in [7]. Besides, the z-score in assay [8] is 0.561 (inactive); in [9] it was 0.336. Further, the composite z-score in [4] was -0.433 (inactive); in assay [10], -0.127.

For the compound `O=C1C[C@@H](O)[C@@H](O)[C@@H]2[C@@H]3C(=O)N(c4ccc(F)cc4F)C(=O)[C@@H]3CC[C@@H]12`, the z-score is 0.685 in [1]; 0.461 (inactive) in assay [2]; 0.491 (inactive) in [3]; -0.626 (inactive) in [5]; -0.584 (inactive) in assay [6]; -0.385 (inactive) in assay [7]. Also, the z-score in assay [8] was -0.302 (inactive); in assay [9] it was 0.481. For the same compound, the results for the composite z-score in assay [4] and in [10] were 0.374 (inactive) and -0.0735, respectively.

`NC(=O)NCC#Cc1ccc2c(c1)[C@]1(C(=O)N2)[C@H](c2ccc(O)cc2)N2[C@H](c3ccccc3)[C@H](c3ccccc3)OC(=O)[C@H]2[C@@H]1C(=O)N1CCCCCCC1`: the z-score is 0.855 in assay [1]; 1.16 (inactive) in assay [2]; 0.949 (inactive) in [3]; 1.1 (inactive) in assay [5]; 1.96 (inactive) in [6]; 1.04 (inactive) in assay [7]. Also, the z-score in [8] was -0.817 (inactive); in assay [9], 1.36. For the same compound, the composite z-score in [4] is -0.127 (inactive); in [10], -0.0925.

For `CC(C)c1ccc(NN2C(C(O)c3ccc4c(c3)OCO4)C=CC3C(=O)N(c4ccccc4)C(=O)C32)cc1` (stereo not given), the z-score is -1.13 in assay [1]; -0.791 (inactive) in assay [2]; -0.165 (inactive) in assay [3]; 1.08 (inactive) in assay [5]; 0.266 (inactive) in assay [6]; -0.167 (inactive) in [7]. Moreover, the results for the z-score in assay [8] and in assay [9] were -0.563 (inactive) and -0.191, respectively. In addition, the composite z-score in assay [4] is -0.0797 (inactive); in assay [10], 0.0641.

Consider `CCOC(=O)CCN1C(=O)[C@H]2[C@H]3[C@H](O)[C@H](O)CC(=O)[C@H]3CC[C@H]2C1=O`, for which the z-score was -0.228 in assay [1]; -0.329 (inactive) in [2]; 0.552 (inactive) in assay [3]; 0.0122 (inactive) in [5]; -0.336 (inactive) in assay [6]; 0.231 (inactive) in assay [7]. Also, the z-score in assay [8] was -1.81 (inactive); in [9], 0.566. Also, the figures for the composite z-score in assay [4] and in assay [10] were -2.85 (inactive) and 0.065, respectively.

Regarding `C=CC[C@@H]1C=C[C@H](ON=C(C)CCN2CCc3nc(CC)c(CC)cc3C2)[C@@H](CO)O1`, the z-score in assay [1] was -0.127; in assay [2], -0.392 (inactive); in [3] it was -0.439 (inactive); in [5], -0.0417 (inactive); in [6] it was 0.189 (inactive); in [7], 0.0116 (inactive). Moreover, the results for the z-score in assay [8] and in assay [9] were 0.138 (inactive) and -0.639, respectively. Moreover, the figures for the composite z-score in assay [4] and in [10] were -1.29 (inactive) and 0.0178, respectively.

On to `CCN1C(=O)[C@H]2[C@H]3[C@H](O)[C@H](O)CC(=NOCc4ccccc4)[C@@H]3CC[C@H]2C1=O`, for which the z-score in [1] was -0.113; in assay [2], -1.73 (inactive); in assay [3], -2.61 (inactive); in assay [5] it was 0.659 (inactive); in assay [6], -2.27 (inactive); in assay [7], -0.717 (inactive). Further, the values for the z-score in [8] and in [9] were -0.353 (inactive) and -1.89, respectively. Also, the values for the composite z-score in assay [4] and in [10] were -2.05 (inactive) and -0.0302, respectively.

As for `COC(=O)[C@@]1(Cc2ccc(F)cc2)[C@@H]2C(=CC(=O)[C@H]2CC(=O)C(=O)N(C)C)CN1C(=O)c1ccccc1`, the z-score is -1.46 in assay [1]; 1.69 (inactive) in [2]; -2.73 (inactive) in assay [3]; 0.784 (inactive) in assay [5]; 1.38 (inactive) in [6]; -0.0125 (inactive) in assay [7]. Moreover, the z-score was 0.0104 (inactive) in [8] and -2.94 in assay [9]. The figures for the composite z-score in assay [4] and in assay [10] were 0.354 (inactive) and -0.174, respectively.
